Screening results as filed in PubChem BioAssay.
FBPA Giardia inh: Giardia lamblia aldolase inhibition. 290,000 tested, 0.71% active. A8B2U2. purified Giardia FBPA. Potency, µM (doses to about 59.6 µM), without a hit: top-dose activity, negative = inhibition, usual class: inhibitors; note: potency is the fitted concentration of half-maximal effect; % is set by controls: 0 for no effect and ±100 for the full control effect; nearly all actives have a fitted effect of over 55% in size
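Giardia FBPA (40 nM reagent) was preincubated 10 min at RT with compound (up to 57.5 uM final), then substrate plus GAPDH/TPI/NAD/arsenate coupling system with diaphorase/resazurin was added; resorufin fluorescence (525/598 nm) was read after 20 min.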
CHX counter: affects cycloheximide protein synthesis inhibition readout, counter-screen | cell reporter, cycloheximide protein synthesis inhibition counterscreen | AID 2314 | 300,000 tested, 12% active | max response, %; in the data active = max response mostly above about 13%, no sharp cut-off; inactive = mostly below about 14%; note: read at 38.3 µM for the half of the compounds with a filed dose; 0% is about no effect
LmPK inhibitor: blocks Leishmania mexicana pyruvate kinase activity. purified LmPK, Kinase-Glo ATP luminescence, 1 h. Potency, µM (doses to about 57.5 µM), inactives show top-dose activity change, negative = inhibition, usual class: inhibitors. 290,000 tested, 0.37% active. AID 1721; note: potency is the fitted concentration of half-maximal effect; % is set by controls: 0 for no effect and ±100 for the full control effect
Target sequence (Q27686 whole entry, looked up): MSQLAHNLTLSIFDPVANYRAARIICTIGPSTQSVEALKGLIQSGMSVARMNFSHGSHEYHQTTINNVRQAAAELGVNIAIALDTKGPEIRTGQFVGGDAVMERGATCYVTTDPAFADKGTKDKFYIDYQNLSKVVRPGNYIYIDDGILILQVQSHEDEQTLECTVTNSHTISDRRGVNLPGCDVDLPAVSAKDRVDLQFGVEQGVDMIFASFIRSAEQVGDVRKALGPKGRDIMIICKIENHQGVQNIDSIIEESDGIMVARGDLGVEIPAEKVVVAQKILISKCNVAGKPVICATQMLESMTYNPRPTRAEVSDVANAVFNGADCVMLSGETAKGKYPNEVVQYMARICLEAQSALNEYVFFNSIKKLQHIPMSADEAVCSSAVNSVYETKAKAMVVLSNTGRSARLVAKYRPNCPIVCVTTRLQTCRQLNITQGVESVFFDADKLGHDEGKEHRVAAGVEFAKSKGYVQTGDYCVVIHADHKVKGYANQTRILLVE
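Purified LmPK (0.1 nM) with 0.5 mM PEP and 0.1 mM ADP in imidazole buffer pH 7.2 with MgCl2/KCl, 1 h at room temperature. ATP formed was read by luciferase luminescence and normalized to no-enzyme and uninhibited controls.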
Shiga toxin inh: inhibitors of Shiga toxin in Vero cells | Vero cells, Shiga toxin protein synthesis inhibition reporter | inhibition, % at 38.7 µM | 290,000 tested, 9.2% active; in the data active = inhibition mostly above about 28%, no sharp cut-off; inactive = mostly below about 43%; note: 0% is about no effect
NS1 function inh: blocks influenza NS1 protein function; AID 2326; Potency, µM (doses to about 46.1 µM), without a hit: top-dose activity, positive = more growth; 270,000 tested, 0.4% active; calls by dose curve; note: potency is the fitted concentration of half-maximal effect; actives are rising curves; nearly all actives have a fitted effect of over 50% in size
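S. cerevisiae expressing influenza A NS1, grown in glucose, washed, then diluted 1:100 into pH 6.0 -URA galactose medium with 23 nl compound. Growth recovery read as OD600; NS1-free strain serves as control.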
* marks the source's active call; other numbers are inactive results; i = inactive; ? = inconclusive; . = no result shown; + = active, no number; [ ] = remark or other dose. An excerpt weighted towards active compounds, which were near 14% of everything screened. Unless noted, calls come from the whole dose curve; as a rule, active = well fitted curve in the direction sought with a large enough effect; inconclusive = small, poorly fitted or top-dose-only effect, or another doubt; inactive = no such curve, though single readings can be large; an effect the other way counts as inactive or inconclusive.

SMILES	FBPA Giardia inh	CHX counter	LmPK inhibitor	Shiga toxin inh	NS1 function inh
O=C(Nc1ccc(N2CCOCC2)cc1)c1cccc(S(=O)(=O)N2CCCCCC2)c1	-0.7%	3.9	4.2%	28.7	4.3%
CCOC(=O)c1csc(N/N=C2\CCc3ccccc32)n1	13.9%	31.1*	1.2%	38.2*	0.5%
O=C(O/N=C1\CCCc2ccccc21)C1CC1	-2.5%	-1.4	0.6%	-8.1	.
CCC1=C(C[C@H]2NCCc3cc(OC)c(OC)cc32)C[C@H]2c3ccccc3CCN2C1	.	.	.	.	-5.5%
CCOc1ccc(NC(=O)Cn2nnc(C(=O)NCCc3ccc(OC)c(OC)c3)c2N)cc1	1.5%	-2.3	6.7%	-7.1	4.6%
c1ccc(Cc2ccc(OCCn3cncn3)cc2)cc1	0.1%	-1.9	4.7%	-4.9	-2.5%
COc1cccc(N2CCN(C3C4CC5CC(C4)CC3C5)CC2)c1 (stereo not given)	-7.8%	22.0*	-7.9%	51.9	0.6%
COc1ccc(/C=N\NC(=O)c2ccccc2F)cc1COc1ccc(F)cc1F	-17.3%	23.9*	-5.0%	32.1*	-40.5%
O=C(NC(=S)Nc1ccc(N2CCCCC2)c(Cl)c1)c1ccc2c(c1)OCCO2	-5.2%	-4.4	-1.7%	-1.9	13.0%
CC1(C)C(=O)C=C[C@]2(C)[C@H]3CC[C@@]4(C)[C@H](c5ccoc5)OC(=O)[C@H]5O[C@]54[C@]3(C)[C@H](O)C[C@@H]12	-4.7%	20.7*	0.7%	45.8	-33.9%
C=C1c2ccccc2O[C@H](C(=O)OCC)[C@@H]1C1CCCCC1 (tested in a mixture with another compound)	-1.8%[89.2 µM]	7.3	.	i	.
C#CCn1cccc(C(=O)Nc2ccc(OC)cc2)c1=O	-5.1%	18.4*	-1.9%	46.1*	1.6%
COc1ccc(CN(C(=O)CN2C(=O)c3ccccc3S2(=O)=O)C(C(=O)NCC2CCCO2)c2ccco2)cc1 (stereo not given)	6.1%	-4.1	4.1%	15.8	-5.9%
c1ccc(CNc2nc3ccccc3n3cnnc23)nc1	-9.2%	17.9	0.1%	10.0	-6.9%
COc1ccc(OC)c(NC(=O)Nc2cnccn2)c1	1.7%	15.9*	-0.3%	46.2	-12.2%
NC(=O)c1oc2ccccc2c1NC(=O)c1ccc([N+](=O)[O-])o1	0.8%	15.1	10.4%	28.2*	-26.1%
O=c1c(CCc2ccccc2)nc2cnc(N3CCNCC3)nc2n1CCc1ccccc1	-10.5%	.	.	.	.
c1cnc2c(c1)ccc1ncccc12	2.2%	1.3	-5.0%	-13.3	-5.8%
Cc1cc(=O)c(C(=O)O)nn1-c1ccccc1F	-2.9%	-2.5	2.0%	-7.4	3.9%
CCOC(=O)Cc1csc(NC(=O)Cc2ccccc2[N+](=O)[O-])n1	-12.4%	17.7*	0.1%	84.9	.
Cc1ccc(C(=O)Nc2nc(C)c(C)s2)o1	-5.6%	35.5*	14.1µM*	62.2*	-13.9%
CCN(C(=O)CN1C(=O)/C(=C/c2ccccc2)SC1=S)C1CCS(=O)(=O)C1 (stereo not given)	-0.5%	21.8	0.3%	8.6	2.5%
Cc1c(Cl)cccc1NC(=O)CCC(=O)c1cccs1	1.0%	13.6	2.5%	14.5	-5.4%
CCOCCCNC(=O)CCn1nc(-c2ccc(Cl)cc2)ccc1=O	15.1%	3.3	-0.8%	-2.7	7.0%
Cc1ccc(OC(=O)c2sc3ncn(C)c(=O)c3c2C)cc1	1.0%	41.0*	7.3%	141.6*	.
SMILES	FBPA Giardia inh	CHX counter	LmPK inhibitor	Shiga toxin inh	NS1 function inh
O=C1c2ccccc2NC2(CCCCC2)N1N=C1CCCCC1	8.3%	60.0*	-1.4%	44.2*	-0.9%
COc1ccc(C(=O)N2CCC(n3nccc3NC(=O)C3CCOC3)CC2)cc1 (stereo not given)	11.8%	3.9	-9.2%	8.2	2.9%
Cc1cc(NC(=O)c2ccccc2Cl)no1	.	54.2*	-2.5%	+	16.1%
CN(C)c1ccc(/C=N/NC(=O)CCCCCNC(=O)c2ccccc2)cc1	0.2%	55.5*	-7.0%	59.9*	-10.5%
COc1ccc(OC)c(NC(=O)Nc2ccc3c(c2)CCC3)c1	-6.0%	18.9*	-9.5%	28.1*	-12.1%
CCOc1cc(C2Nc3ccccc3C(=O)N2c2ccccc2)c(Br)cc1OCC(=O)O (stereo not given)	13.1%	-2.6	-0.6%	19.1	23.5%
C=C(C)CSc1cc(C)nc2c(-c3ccccc3)c(C)nn12	1.9%	36.0*	0.7%	34.0	-6.0%
CCN(C(=O)c1cccs1)c1nnc(-c2ccncc2)s1	-0.8%	15.6*	0.7%	+	-9.7%
O=C(COc1ccc(Br)cc1)Nc1ccc(NC(=O)c2ccccc2)cc1	-5.9%	2.0	-0.8%	15.0	-9.5%
COCCN(CCOC)c1nc(C)nc2c1nc(-c1ccccc1)n2CCN(C)C	-2.5%	.	.	.	.
CCOC(=O)c1cnc2ccc(C)cc2c1Sc1ccccc1	-4.6%	33.9*	-0.7%	61.7*	15.1%
CS(=O)(=O)Nc1ccc(-c2cn3cccnc3n2)cc1	-1.2%	21.4*	-5.7%	43.5*	6.3%
Cc1cc(C(=O)N/N=C2\CCCc3ccccc32)c(C)o1	-3.9%	26.3*	0.7%	50.5	7.3%
COC(=O)N1CCC2(CCCN(C(=O)Nc3cccc(F)c3)C2)CC1	4.8%	.	.	.	.
CC1=NN(C(N)=S)C(=O)C1N=Nc1ccc(C)cc1C (stereo not given)	9.4%	28.6*	7.3%	58.6*	-205.9%
COc1ccccc1N1CCN(C(=O)c2ccc(-c3ccccc3)cc2)CC1	-0.1%	20.4*	11.9%	34.1	-60.5%
CCN1CCN(CC(=O)c2c(C)n(Cc3ccccc3)c3ccc(OC)cc23)CC1	-2.9%	-2.7	-1.2%	-10.2	13.8%
O=C(O)c1ccc(/C=C/C(=O)c2ccc3c(c2)OCCCO3)cc1	.	104.6*	-6.8%	92.3*	-2.9%
COc1ccccc1N1CCN(C(=O)CSc2ccccc2)CC1	1.2%	26.8*	8.0%	65.1*	-2.7%
Cc1nnc(NC(=O)c2cccc(S(=O)(=O)N3CCc4ccccc43)c2)s1	28.9%	-4.7	6.9%	-18.8	11.1%
COc1cccc(NC(=O)c2ccc3c(c2)CCCC3)c1	2.5%	48.8*	-21.2%	73.0*	-32.7%
CC(=O)c1c(C)[nH]c(C(=O)Nc2ccc(Cl)cc2)c1C	-4.2%	41.5*	-6.7%	62.3*	-11.5%
N#CCCn1c(=O)c(-c2ccc(F)cc2)nc2cnc(OCc3ccccc3)nc21	8.1%	.	.	.	.
N[C@H](Cc1ccc(O)c(O)c1)C(=O)O	?	.	.	.	3.8%
CCCOc1ccc(N/C=C/C(=O)c2cc(OC)c(OC)c(OC)c2)cc1	5.4%	5.5	4.8%	.	7.8%
CCOC(=O)C1=C(c2ccccc2)NC(=O)NC1c1cc(Cl)c(O)c(OC)c1 (stereo not given)	-8.1%	20.3	7.3%	8.2	.
O=C(C1CCC1)N1CCc2cc(S(=O)(=O)NCc3ccco3)ccc21	1.2%	35.0*	5.8%	49.1	3.2%
Cc1cc2cc(CCNS(=O)(=O)c3ccc(F)cc3)c(=O)[nH]c2cc1C	11.3%	-0.5	-3.0%	-8.0	7.7%
